# Data reported in PubChem BioAssay AID463173 (ICCB-Longwood Screening Facility, Harvard Medical School, 2010).
# Out of some 52,000 compounds screened, about 4,300 (8.3%) were called active. Rule as the data show it: active = survival mostly below about 52% (no sharp cut-off); inactive = mostly above about 56%. This excerpt belongs to a sample that is enriched for actives.
# Tested on: DeltatarO mutant
# Experiment: S. aureus survival, RN4220 and DeltatarO strains – OD600, teichoic acid synthesis inhibitors, primary screen (AID 463173)
# Conditions: S. aureus RN4220 wild type/DeltatarO growth, OD600, 18 h, stronger effect = lower value, screened at 18.75 µg/mL (by protocol)
row,Structure (SMILES),survival
1,CC1CCCN(CCCNC(=O)c2cc3c(Cl)nc4ccccc4c3s2)C1 (configuration not stated),125% (inactive)
2,CCOC(=O)C1=C(CS(=O)(=O)c2ccc(Br)cc2)NC(=O)NC1c1ccccc1 (configuration not stated),80% (inactive)
3,Cc1ccc(OCCCn2c(C3CC(=O)N(c4cccc(Cl)c4)C3)nc3ccccc32)c(C)c1 (configuration not stated),76% (inactive)
4,Nc1nc(N)c(S(=O)(=O)c2ccccc2)c(Nc2ccc(F)cc2)n1,72% (inactive)
5,CN(CC(=O)NCc1ccccc1Cl)S(=O)(=O)c1ccc2c(c1)c(=O)n(C)c(=O)n2C,130% (inactive)
6,Cc1ccccc1NC(=O)c1cc2c(-c3ccccc3)nn(-c3ccccc3)c2s1,57% (inactive)
7,Cc1ccc(-n2c(=O)c3oc4ccccc4c3n(CC(=O)Nc3ccc(F)c(Cl)c3)c2=O)cc1C,65% (inactive)
8,Cc1ccc(C)c(NC(=O)CCNS(=O)(=O)c2ccc3c(c2)CCCC(=O)N3)c1,-4% (active)
9,CSc1ncc(C(=O)NCc2ccc(F)cc2)c(-c2ccccc2)n1,95% (inactive)
10,COC(=O)c1c(SCC(=O)Nc2cc(C)cc(C)c2)[nH]c2ccccc2c1=O,39% (active)
11,Cc1nc(-n2nc(C)c(CCC(C)C)c2C)sc1C(=O)Nc1ccc(Br)cc1,50% (inactive)
12,O=C(CSc1n[nH]c(-c2ccccc2)n1)N1CCN(c2ccc(F)cc2)CC1,65% (inactive)
13,COc1ccc(S(=O)(=O)N2CCC(C(=O)NC(C)c3ccccc3)CC2)cc1 (configuration not stated),79% (inactive)
14,Cc1ccc(NC(=O)C(C)Sc2n[nH]c(-c3ccccc3O)n2)cc1 (configuration not stated),23% (active)
15,O=C(Cn1c(=O)oc2cc(Cl)ccc21)Nc1cccc(C(F)(F)F)c1,89% (inactive)
16,CCCN1C(=O)C(O)(CC(=O)c2ccc(C(C)C)cc2)c2ccccc21 (configuration not stated),142% (inactive)
17,CCOC(=O)C1CCCN(CC(=O)N2CCCc3c2c(=O)oc2ccc(OCc4ccccc4)cc32)C1 (configuration not stated),121% (inactive)
18,C#CCN1C(=O)C(O)(CC(=O)c2ccc(OC)c(OC)c2)c2cc(Br)ccc21 (configuration not stated),78% (inactive)
19,Cc1ccccc1C(=O)N1CCCCC1CCN1CCCCC1 (configuration not stated),80% (inactive)
20,CCc1ccccc1NC(=O)C(CC)Oc1ccccc1-c1nnc(-c2ccccc2)o1 (configuration not stated),32% (active)
21,COc1ccc2[nH]c(=O)c(CN(Cc3ccco3)C(=S)NC3CCCCC3)cc2c1,77% (inactive)
22,O=C(CSc1oc(-c2ccco2)nc1S(=O)(=O)c1ccc(Cl)cc1)c1ccccc1,125% (inactive)
23,CCOc1ccc(CC(=O)Nc2c(C(=O)c3ccc(Cl)cc3)oc3ccccc23)cc1OCC,48% (inactive)

row,Structure (SMILES),survival
1,CC1CCCN(CCCNC(=O)c2ccc3c(c2)N(Cc2ccc(Cl)cc2)C(=O)c2ccccc2S3(=O)=O)C1 (configuration not stated),145% (inactive)
2,Cc1ccc(NC(=O)Cn2nc(-c3ccncc3)ccc2=O)cc1Cl,120% (inactive)
3,Cn1c(-c2ccc3c(c2)OCO3)cnc1NCc1cc(Cl)ccc1O,70% (inactive)
4,CCN(CC)CCN1C(=O)c2ccccc2NC1c1ccccc1F (configuration not stated),106% (inactive)
5,CCN1CCN(C(=O)c2ccc3c(c2)N(Cc2ccccc2)C(=O)c2ccccc2S3=O)CC1 (configuration not stated),104% (inactive)
6,CCCCC(=O)Nc1ccc2nc(SCC(=O)N3CCOCC3)sc2c1,87% (inactive)
7,CCn1ccc2c(OCC(=O)NCc3ccccc3)cccc2c1=O,102% (inactive)
8,Cc1ccccc1NC(=O)CCn1nc(-c2ccc(Cl)cc2)c2ccccc2c1=O,95% (inactive)
9,Cc1ccc(S(=O)(=O)c2cn(C)c3cc(N4CCN(c5ccccc5)CC4)c(F)cc3c2=O)cc1,95% (inactive)
10,CCCOc1ccc(C2C(=O)N(C3CCCCC3)CC(=O)N2CCc2ccccc2)cc1OC (configuration not stated),86% (inactive)
11,Cc1cc(C(=O)c2cccs2)c(N)s1,33% (active)
12,Cn1nc(-c2ccccc2F)c2cc(C(=O)N3CCN(c4ccccc4F)CC3)sc21,40% (inactive)
13,N#Cc1ccc(-c2cccs2)nc1SCc1ccc(Cl)cc1Cl,74% (inactive)
14,COc1ccc(C)cc1NC(=O)C(Cc1ccccc1)NS(=O)(=O)c1cccs1 (configuration not stated),84% (inactive)
15,COc1cc(Cl)c(C)cc1NC(=O)CC(c1ccc(F)cc1)N1Cc2ccccc2C1=O (configuration not stated),0% (active)
16,Cc1nc(-c2ccc(S(=O)(=O)N3CCN(c4cccc(Cl)c4)CC3)cc2)co1,91% (inactive)
17,Cc1cc(=O)c2c(ccc3ccccc32)[nH]1,91% (inactive)
18,CCC(=O)N1CCc2cc(CNC(=O)c3cccc(N(C)C)c3)ccc21,84% (inactive)
19,CC1(c2ccc(Cl)cc2)CC(C)(C)N(C(=O)c2ccccc2)c2ccccc21 (configuration not stated),-4% (active)
20,COc1ccc(OC)c(/C=C/C(=O)Nc2ccc(C(=O)OCCC(C)C)cc2)c1,33% (active)
21,CCn1c(C(=O)Nc2c(C)cccc2C)cc2sc(Cl)cc21,60% (active)
22,COc1ccc(/C=C/C(=O)Nc2nc3n(n2)C(c2ccc(F)cc2)C=C(c2ccccc2)N3)cc1 (configuration not stated),42% (active)
23,CC(C)S(=O)(=O)c1oc(-c2ccc(F)cc2)nc1S(=O)(=O)c1ccccc1,33% (active)

row,Structure (SMILES),survival
1,COc1ccc(Cn2c(C(=O)O)c(CNCc3cccc(OC)c3)c3ccc(C)cc32)cc1,74% (inactive)
2,CC(C)C(=O)N1C2CCC1CC(O)(c1ccccc1F)C2 (configuration not stated),86% (inactive)
3,COc1ccccc1CNC(=O)C(C)n1ccc2cc(S(=O)(=O)N3CCCC3)ccc21 (configuration not stated),81% (inactive)
4,CCC1SC(NC(=O)COc2ccc(OC)cc2)=NC1=O (configuration not stated),104% (inactive)
5,COCCCNC(=O)c1nn(-c2ccc(C)cc2)nc1CO,82% (inactive)
6,Cc1ccc(CNC(=O)c2c(-c3cccc(Br)c3)noc2C)o1,87% (inactive)
7,Cc1cccc(-n2nnc(-c3nc(-c4cccs4)no3)c2N)c1,87% (inactive)
8,CCOc1cc(CNc2ccc(O)cc2)ccc1OCc1ccc(Cl)cc1,53% (inactive)
9,CCOC(=O)c1c(NC(C)=O)sc2c1CCC2,77% (inactive)
10,CCCC(=O)N(c1ccc2oc(-c3ccccc3)c(C(=O)OCC)c2c1)S(=O)(=O)c1ccc(C)cc1,140% (inactive)
11,CCCC(=O)Nc1cc(C)c(O)c(-c2nc3ncccc3o2)c1,91% (inactive)
12,CCC(Cn1nnc2ccccc2c1=O)NC(=O)Nc1ccc(C)cc1 (configuration not stated),55% (inactive)
13,CC(=O)c1c(C)n(-c2ccc(C)cc2)c2ccc(OC(=O)COc3ccccc3)cc12,62% (inactive)
14,O=C1COc2cc(S(=O)(=O)NCc3ccco3)c(Cl)cc2N1,98% (inactive)
15,CC(NC(=O)c1ccc2c(c1)N(Cc1ccc(Cl)cc1)C(=O)c1ccccc1S2(=O)=O)c1ccccc1 (configuration not stated),90% (inactive)
16,CCC(=O)Nc1ccc(-c2nnc3c4ccccc4c(C)nn23)cc1,90% (inactive)
17,CCOC(=O)c1c(NC(=O)c2cc3nc(-c4ccc(OC)cc4)cc(C(F)(F)F)n3n2)sc2c1CCC(C)C2 (configuration not stated),95% (inactive)
18,COc1ccc(C(=O)Nc2ccc3oc(-c4cccnc4)nc3c2)cc1OC,62% (inactive)
19,Cc1cccc(N2CCN(C(=O)C3CCN(C(=O)c4cc5sccc5n4C)CC3)CC2)c1C,53% (inactive)
20,Fc1ccc(-c2cn3cc(Cc4ccc(Cl)cc4)sc3n2)cc1,55% (inactive)
21,O=C(CSc1nccn1-c1ccc(F)cc1)Nc1ccc(OC(F)(F)F)cc1,78% (inactive)
22,Cc1ccc(C)c(CN2C(=O)c3ccccc3S(=O)c3ccc(C(=O)NCc4ccco4)cc32)c1 (configuration not stated),72% (inactive)
23,COc1cccc(C(=O)Nc2cccc(C(=O)OCc3cc(=O)n4nc(C(C)C)sc4n3)c2)c1,101% (inactive)

row,Structure (SMILES),survival
1,Cc1ccccc1NC(=O)Cn1c(SCC(=O)Nc2ccc(F)cc2)nc2ccccc21,95% (inactive)
2,Cc1cccc(NC(=O)C(Cc2ccccc2)n2cccc2)c1C (configuration not stated),75% (inactive)
3,Cc1c(CCC(=O)NCCc2ccccc2F)c(=O)oc2cc(O)ccc12,61% (inactive)
4,Cc1ccc(NC(=O)Cn2c(=O)ccc3cc(S(=O)(=O)N4CCC(C)CC4)ccc32)cc1C,71% (inactive)
5,CC(=O)c1cccc(NC(=O)Cn2c(=O)c(CNc3ccc(C)cc3)cc3cc4c(cc32)OCCO4)c1,91% (inactive)
6,CCOc1ccc(C(=O)Nc2ccc3nc(N(CC)CC)cc(C)c3c2)cc1,70% (inactive)
7,O=C(Nc1cccc(C(F)(F)F)c1)Nc1nnc(N2CCCCC2)s1,82% (inactive)
8,CC(C)(C)c1cc(C(C)(C)C)c2oc(=O)c(-c3nc4ccccc4[nH]3)cc2c1,69% (inactive)
9,Cc1ccc(-c2nsc(NC(=O)c3oc4cc(C)c(Cl)cc4c3C)n2)cc1,74% (inactive)
10,Cn1nnnc1SCCCNCc1cccc(OCc2ccccc2)c1,85% (inactive)
11,CCCN(CCC)CC(O)Cn1cc(/C=C/C(=O)c2ccc(OCC)cc2)c2ccccc21 (configuration not stated),11% (active)
12,CCc1c(C)sc(NC(=O)c2cc(-c3ccc(OC)cc3)on2)c1C#N,50% (active)
13,CCc1cccc(NC(=O)c2ccc3c(=O)n4nc(Nc5ccccc5OC)sc4nc3c2)c1,74% (inactive)
14,Cc1ccc(-c2c(CN3CCN(c4cc(Cl)ccc4C)CC3)csc2C)cc1,51% (inactive)
15,CCn1c(C(=O)NCc2ccc(OC)cc2)cc2sc(Cl)cc21,41% (active)
16,CCCNc1nc(Cl)nc(Cl)n1,62% (active)
17,O=C(C1CCCN(S(=O)(=O)c2cccc3nsnc23)C1)N1CCN(c2ccccc2)CC1 (configuration not stated),79% (inactive)
18,COC(=O)c1cc2sc(Cl)cc2n1Cc1c(C)cc(C)cc1C,98% (inactive)
19,Cc1ccc(C(=O)Nc2ccccc2)cc1S(=O)(=O)Nc1ccccc1,46% (active)
20,CCn1c(C(=O)NCc2ccccc2)cc2sc(Cl)cc21,34% (active)
21,O=C(Nc1ccc(C(F)(F)F)cc1)N1CCC(N2CCCCC2)CC1,108% (inactive)
22,CCCCN1C(=O)c2[nH]nc(-c3ccccc3O)c2C1c1ccc(OCc2ccccc2)c(OC)c1 (configuration not stated),35% (active)
23,CCCCC(CC)CNC(=O)c1ccc2c(=O)n(Cc3ccc(OC)cc3)c(=O)[nH]c2c1 (configuration not stated),84% (inactive)
